aSyn 5UTR act: Activators via SNCA 5'UTR binding, MLPCN; 300,000 tested, 7.1% active; AID 1814, 2009; activity score, % (tested at 7.5 µM), hits read low; alpha-synuclein 5'UTR reporter, activators screen; in the data active = activity score below about -60%
Hits are given with their value; i = inactive. These entries were drawn from the full list.

SMILES	aSyn 5UTR act
O=C(Nc1ccc(Oc2cccnc2)cc1)c1ccccc1F	-115
O=C(Nc1ccc2c(c1)nc1n2CCOC1)C1CCCCC1	-106
Cc1ccc2nc(NC(=O)CSCC(=O)OCC(=O)c3ccc(Br)cc3)sc2c1	i
CO/N=C/c1ccc(Oc2ccc(C)cc2)nc1	-77
O=c1c(-c2ccc(F)cc2)coc2cc(O)ccc12	-93.5
Cc1cc(C(=O)CSc2n[nH]c(N)n2)c(C)n1-c1ccc(F)cc1	-83
COc1ccc2c(c1)NC(=O)CC(c1ccccc1)=N2	-72
CCOc1ccc2c(=O)c(Oc3ccccc3OCC)coc2c1	-100.2
NNC(=S)Nc1ccccc1Cl	-185.5
CN(C)c1ccc(C(=O)c2ccc(N(C)C)c(N)c2)cc1N	-74
COc1cccc(/C=C2\SC(N3CCCC(C)C3)=NC2=O)c1OC (configuration not stated)	-100
N#C/C(=C/c1ccc(N2CCCCCC2)o1)c1ccc(F)cc1	-111
CCCCc1c(C)nc2cc(-c3ccco3)[nH]n2c1=O	-68.1
COc1ccccc1C1C=C(c2ccc(C)cc2)Nc2nnnn21 (configuration not stated)	-128
O=C(NC(=S)Nc1ncccn1)c1ccccc1Cl	-181
Cc1cc(OCCN2CCOCC2)ccc1[N+](=O)[O-]	-80
CC1CCN(c2nc3ccc(C(=O)NCCCN4CCCCC4C)cc3s2)CC1 (configuration not stated)	-277.4
COc1cccc(C(=O)Nc2ccc3[nH]ncc3c2)c1	-76
COc1cc(/C=C2\C(=N)N3N=CSC3=NC2=O)ccc1OS(=O)(=O)c1ccccc1[N+](=O)[O-]	-75
CCOc1ccc(-c2cc(C(=O)NCCCn3ccnc3)c3cc(Br)ccc3n2)cc1	i
Cc1cc(-c2onc3ccc(Cl)cc23)ccc1O	-91
CSCc1nc2sc(C(=O)Nc3nc(C)cs3)c(C)c2c(=O)[nH]1	-92.4
CN(C)c1ccc(C(=O)NCC2CCCO2)cc1 (configuration not stated)	-107.3
N#Cc1c(NC(=O)CSc2ncn[nH]2)sc2c1CCCCC2	i
Cc1ccc2c(CN3CCC(C)CC3)cc(=O)oc2c1	-150
SMILES	aSyn 5UTR act
CC(C)(C)C(=O)Nc1ccc(-c2cc3cc(Cl)ccc3o2)cc1	-124
CCc1ccc(S(=O)(=O)Nc2ccc(-c3nc4cccnc4s3)cc2)s1	-97.8
O=C(N/N=C/c1ccccc1[N+](=O)[O-])c1ccc(CN2CCOCC2)cc1	-82.6
Cc1ccnc(NC(=O)c2cccs2)c1	-118
O=C(Cn1cc(C(F)(F)F)ccc1=O)NCc1ccc(F)cc1	-75
Cc1cc(N)c(-n2cc3c(=O)n(C)c(=O)n(C)c3c2)cc1C	-133.7
O=C(Nc1ccc(NC(=O)c2ccco2)nc1)c1cccnc1	-75.3
O=C(OCc1ccccc1F)c1ccc2c(c1)-c1ccccc1C2=O	-121
N#Cc1cc2ccc(N3CCOCC3)cc2cc1C#N	-73
COc1ccc(C2=NOC(C(=O)NCc3ccco3)C2)cc1 (configuration not stated)	-77.1
OCC(O)/C=N/Nc1nc2ccccc2s1 (configuration not stated)	-71.7
COC(=O)c1ccc2c(c1)C(C)(C)C(/C=C/c1ccc(OC)c(OC)c1OC)=[N+]2C	i
Cc1cc2c(C)nc(-c3ccccc3)nc2o1	-167
O=C(Nc1nc2c(F)c(F)c(F)cc2s1)c1ccco1	-178.7
CC(C)(O)c1cc(=O)sc2nc3ccccc3n12	-102.9
O=C(N/N=C/C=C/c1ccccc1)c1cccs1	-156
CCN(CC)CCn1c(=O)n(-c2ccc(Cl)cc2)c(=O)c2c3c(sc21)CN(C)CC3	-66.5
Cc1ccsc1C1NC(=O)c2c(sc3c2CCCC3)N1 (configuration not stated)	-218
CC(C)(C)c1cc(-n2ccnc2)n2ncc(-c3ccc(Cl)cc3)c2n1	-67
CC1=C([N+](=O)[O-])C(c2ccccc2)C2=C(N1)c1ccccc1C2=O (configuration not stated)	i
CCc1cccc2c(C(=O)COC(=O)c3ccc(O)cc3)c[nH]c12	-108.9
Cc1cccc2sc(N(CCN(C)C)C(=O)c3cc(Cl)sc3Cl)nc12	-85
N#C/C(=C\c1c[nH]c2ccccc12)C(=O)NCC1CCCO1 (configuration not stated)	-72.8
CC(C)(C)c1ccc(C(O)CCCN2CCC(C(O)(c3ccccc3)c3ccccc3)CC2)cc1 (configuration not stated)	i
CN(c1ccc(C(=O)Nc2ccccn2)cc1)S(=O)(=O)c1ccccc1	-132.8
SMILES	aSyn 5UTR act
COc1ccc(C2C(C#N)=C(N)Nc3nc4ccccc4n32)cc1 (configuration not stated)	-179
CC(C)c1ccc(CNc2ccc([N+](=O)[O-])cn2)cc1	-78
Cc1cc(NO)nc(-c2ccc(Br)cc2)n1	-277.5
O=C(N=Nc1c(O)n(C2OC(=O)c3ccccc32)c2ccccc12)c1ccco1 (configuration not stated)	-110
Cc1oc2ccc(O)cc2c1C(=O)c1ccc(Br)cc1	-62
Cc1cccc(NC(=O)c2cc3ccccc3o2)c1	-272
COc1ccccc1Oc1ccc(-c2cnc3ccccc3n2)cc1[N+](=O)[O-]	-74
Cc1cccc(N=Nc2c(C)nn(-c3ccccc3)c2N)c1C	-124.4
Cn1c(SCc2ccccc2)nnc1-c1ccc(O)cc1	-76
Cc1cc(C)n(-c2nc(-c3ccccc3)cs2)n1	-89
CCOC(=O)c1c(C)[nH]c(C2=NNC(=Nc3cccc(Cl)c3)SC2)c1C	-74
O=C(NCCSc1ccccc1)c1ccccc1F	-76
Fc1cccc(CSc2ccc(-c3ccco3)nn2)c1	-176.2
COc1cc(/C=C2\SC(=S)N(CCC(=O)N3CCCCC3)C2=O)cc(OC)c1OC	-95
Cc1cc(C(F)(F)F)c(C#N)c(SCC(=O)Nc2nc3cc(Br)ccc3s2)n1	-176.1
COc1ccc2c(c1)CCC/C2=N\Nc1nc(C(=O)NN)cs1	-92.2
CCc1sc(C(=O)Nc2ncccc2C)cc1C	-66.6
CC(=O)Nc1ccc(/C=C2\CCc3ccccc3C2=O)cc1	-118
CC(C)C(=O)Nc1ccc(NC(=O)c2cccs2)cn1	-131.8
COc1ccccc1-c1nnc(SCC(=O)OC(C)C)o1	-82.7
CC(C)OC(=O)c1ccc(NC(=O)CSc2nc3ncccc3[nH]2)cc1	-62.1
O=C(Nc1cccnc1Cl)c1cc(-c2ccco2)on1	-80
C/C(=C\c1ccccc1)C(=O)Nc1nccs1	-121
O=C(Nc1cccnc1)C1CCN(S(=O)(=O)c2cccs2)CC1	-108
Cc1cc(C)cc(Oc2ncnc3c2ncn3Cc2c(Cl)cccc2Cl)c1	i
SMILES	aSyn 5UTR act
COc1ccccc1NC(=S)N/N=C/c1cccc(C)c1	-66.4
O=C(CSc1ccc(Cl)cc1)Nc1ccc(-c2nc3ccccc3[nH]2)cc1	-94
NC(=O)c1sc2nc(-c3ccccc3)ccc2c1N	-73
O=C(Nc1cc(Cl)ccc1O)c1cc(-c2ccco2)on1	-233
Cc1cccc(C(=O)Nc2ccccc2C(=O)OCC(=O)Nc2ccc(C#N)cc2)c1	-100.0
COc1cccc(NC(=S)N/N=C2\CC3CCC2(C)C3(C)C)c1 (configuration not stated)	-78
CCSc1nnc(NC(=O)/C=C/c2ccco2)s1	-320
O=C(CSc1ncnc2ccccc12)N1CCCC1	-67
CC(=O)NCCN=C(C)c1sc2ccccc2c1O	-71
O=C(c1cc2ccccc2oc1=O)N(c1ccccc1)C1C=CS(=O)(=O)C1 (configuration not stated)	-102.4
CCOC(=O)c1csc(NC(=O)c2cc(=O)c3ccccc3o2)n1	-68.5
O=C(c1ccc2c(c1)OCO2)N1CCN(c2cccc(C(F)(F)F)c2)CC1	-77
Cc1c(C(=O)Nc2cccc([N+](=O)[O-])c2)cnn1-c1ccccc1	-137
Nc1c(-c2cccc([N+](=O)[O-])c2)nc2ccccn12	-83.3
O=Cc1cccc(OCc2cccc3ccccc23)c1	-117.1
COc1ccc2c(c1)Cc1sc(NC(=O)c3cccnc3)nc1-2	-63
C(=N\Nc1nncc2ccccc12)/c1ccccc1	-74.9
CC(C)c1ccc(/C=N/N2CCN(c3ccccn3)CC2)cc1	-121.9
COc1cc(/C=C/C(=O)CC(=O)/C=C/c2ccc(O)c(OC)c2)ccc1O	-85
O=C(NC(=S)Nc1cccc(O)c1)c1ccco1	-131
COc1ccc2c(COC(=O)c3n[nH]c4ccccc34)cc(=O)oc2c1	-180
O=C(c1ccco1)N1CCc2ccccc21	-97
CCOc1ccc(-c2nc(CSc3nnc(N)s3)cs2)cc1	-90.3
COC(=O)c1sccc1NC(=O)/C=C/c1c(Cl)cccc1Cl	-139
